# From paper PMC11062922 (Nature Chemical Biology, 2023)
# Where two headings read alike, the source gives them in different places.
# Experiments:
# AAK1 = system: AAK1; parameters: species or system human, MV4-11 + K-562 + COLO205 + SK-N-BE2 + OVCAR-8; conditions: read-out: apparent Kd, n = 1
# BMP2K = system: BMP2K; parameters: species or system human, MV4-11 + K-562 + COLO205 + SK-N-BE2 + OVCAR-8; conditions: read-out: apparent Kd, n = 1
# CLK1 = system: CLK1; parameters: species or system human, MV4-11 + K-562 + COLO205 + SK-N-BE2 + OVCAR-8; conditions: read-out: apparent Kd, n = 1
# CLK4 = system: CLK4; parameters: species or system human, MV4-11 + K-562 + COLO205 + SK-N-BE2 + OVCAR-8; conditions: read-out: apparent Kd, compound concentrations: 100 nM and 1000 nM (sheet 'Samples'), n = 1
# FLT4 = system: FLT4; parameters: species or system human, MV4-11 + K-562 + COLO205 + SK-N-BE2 + OVCAR-8; conditions: read-out: apparent Kd, n = 1
# GSK3A = system: GSK3A; parameters: species or system human, MV4-11 + K-562 + COLO205 + SK-N-BE2 + OVCAR-8; conditions: read-out: apparent Kd, n = 1
# GSK3B = system: GSK3B; parameters: species or system human, MV4-11 + K-562 + COLO205 + SK-N-BE2 + OVCAR-8; conditions: read-out: apparent Kd, n = 1
# NUAK1 = system: NUAK1; parameters: species or system human, MV4-11 + K-562 + COLO205 + SK-N-BE2 + OVCAR-8; conditions: read-out: apparent Kd, compound concentrations: 100 nM and 1000 nM (sheet 'Samples'), n = 1
# PAK4 = system: PAK4; parameters: species or system human, MV4-11 + K-562 + COLO205 + SK-N-BE2 + OVCAR-8; conditions: read-out: apparent Kd, n = 1
# Q6ZSR9 = Q6ZSR9 (human, UniProt Q6ZSR9); parameters: species or system MV4-11 + K-562 + COLO205 + SK-N-BE2 + OVCAR-8; conditions: read-out: apparent Kd, n = 1
# Q6ZSR9, sequence (Q6ZSR9 whole entry, looked up): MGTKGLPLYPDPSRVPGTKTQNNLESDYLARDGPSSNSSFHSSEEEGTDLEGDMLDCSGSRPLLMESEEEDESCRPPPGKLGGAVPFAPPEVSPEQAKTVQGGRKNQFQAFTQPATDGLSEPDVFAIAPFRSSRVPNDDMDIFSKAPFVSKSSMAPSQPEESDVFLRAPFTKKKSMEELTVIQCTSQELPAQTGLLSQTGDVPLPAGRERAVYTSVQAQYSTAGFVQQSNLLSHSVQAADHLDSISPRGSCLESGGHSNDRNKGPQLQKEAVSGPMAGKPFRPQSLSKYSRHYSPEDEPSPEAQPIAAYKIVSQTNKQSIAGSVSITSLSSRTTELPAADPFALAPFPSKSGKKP
# MELK = system: MELK; parameters: species or system human, MV4-11 + K-562 + COLO205 + SK-N-BE2 + OVCAR-8; conditions: read-out: apparent Kd; compound concentrations: 100 nM and 1000 nM (sheet 'Samples'), CATDS: 1.9268078616401899E-2; n = 1
# CSNK2A1;CSNK2A3 = system: CSNK2A1;CSNK2A3; parameters: species or system human, MV4-11 + K-562 + COLO205 + SK-N-BE2 + OVCAR-8; conditions: read-out: apparent Kd; compound concentrations:100 nM and 1000 nM (sheet 'Samples'); n = 1
# CSNK2A2 = system: CSNK2A2; parameters: species or system human, MV4-11 + K-562 + COLO205 + SK-N-BE2 + OVCAR-8; conditions: read-out: apparent Kd; compound concentrations:100 nM and 1000 nM (sheet 'Samples'); n = 1
# GAK = system: GAK; parameters: species or system human, MV4-11 + K-562 + COLO205 + SK-N-BE2 + OVCAR-8; conditions: read-out: apparent Kd; compound concentrations:100 nM and 1000 nM (sheet 'Samples'); n = 1
# PKN3 = system: PKN3; parameters: species or system human, MV4-11 + K-562 + COLO205 + SK-N-BE2 + OVCAR-8; conditions: read-out: apparent Kd; compound concentrations:100 nM and 1000 nM (sheet 'Samples'); n = 1
# PRKAG1 = system: PRKAG1; parameters: species or system human, MV4-11 + K-562 + COLO205 + SK-N-BE2 + OVCAR-8; conditions: read-out: apparent Kd; compound concentrations:100 nM and 1000 nM (sheet 'Samples'); n = 1
# RET = system: RET; parameters: species or system human, MV4-11 + K-562 + COLO205 + SK-N-BE2 + OVCAR-8; conditions: read-out: apparent Kd; compound concentrations:100 nM and 1000 nM (sheet 'Samples'); n = 1
# SIK2 = system: SIK2; parameters: species or system human, MV4-11 + K-562 + COLO205 + SK-N-BE2 + OVCAR-8; conditions: read-out: apparent Kd; compound concentrations:100 nM and 1000 nM (sheet 'Samples'); n = 1
# [1] = compound concentrations:100 nM and 1000 nM (sheet 'Samples')
smiles,measurement,setting,value
COc1cc(Nc2nccc(-c3cnn4ncccc34)n2)cc(OC)c1 [GW801372X],potency estimated from few doses,"AAK1; compound concentrations: 100 nM and 1000 nM (sheet 'Samples'), CATDS: 3.8573145954119099E-2",0.184 µM
same,potency estimated from few doses,"BMP2K; compound concentrations: 100 nM and 1000 nM (sheet 'Samples'), CATDS: 1.7916348880173499E-2",1.82 µM
same,potency estimated from few doses,"CLK1; compound concentrations: 100 nM and 1000 nM (sheet 'Samples'), CATDS: 0.124159144382542",0.0182 µM
same,potency estimated from few doses,CLK4; CATDS: 0.10081286200227101,0.0266 µM
same,potency estimated from few doses,"FLT4; compound concentrations: 100 nM and 1000 nM (sheet 'Samples'), CATDS: 1.8307563949858899E-2",1.65 µM
same,potency estimated from few doses,"GSK3A; compound concentrations: 100 nM and 1000 nM (sheet 'Samples'), CATDS: 2.1356053852556199E-2",0.929 µM
same,potency estimated from few doses,"GSK3B; compound concentrations: 100 nM and 1000 nM (sheet 'Samples'), CATDS: 3.2546275447974102E-2",0.277 µM
same,potency estimated from few doses,NUAK1; CATDS: 5.2338687670537398E-2,0.0945 µM
same,potency estimated from few doses,"PAK4; compound concentrations: 100 nM and 1000 nM (sheet 'Samples'), CATDS: 2.0251882597793001E-2",1.12 µM
same,potency estimated from few doses,"Q6ZSR9; compound concentrations: 100 nM and 1000 nM (sheet 'Samples'), CATDS: 3.9611085380352497E-2",0.173 µM
c1cnn2ncc(-c3ccnc(Nc4ccc5c(c4)OCCO5)n3)c2c1 [GW806290X],potency estimated from few doses,"AAK1; compound concentrations: 100 nM and 1000 nM (sheet 'Samples'), CATDS: 2.3873616537329799E-2",1.08 µM
same,potency estimated from few doses,"CLK1; compound concentrations: 100 nM and 1000 nM (sheet 'Samples'), CATDS: 6.6494036250362598E-2",0.106 µM
same,potency estimated from few doses,CLK4; CATDS: 9.8127081360261201E-2,0.0572 µM
same,potency estimated from few doses,"GSK3A; compound concentrations: 100 nM and 1000 nM (sheet 'Samples'), CATDS: 3.86716280658417E-2",0.308 µM
same,potency estimated from few doses,"GSK3B; compound concentrations: 100 nM and 1000 nM (sheet 'Samples'), CATDS: 6.1886578646693099E-2",0.121 µM
same,potency estimated from few doses,MELK,2.36 µM
same,potency estimated from few doses,NUAK1; CATDS: 2.7516933063414101E-2,0.713 µM
same,potency estimated from few doses,"Q6ZSR9; compound concentrations: 100 nM and 1000 nM (sheet 'Samples'), CATDS: 2.3514563204250299E-2",1.13 µM
CC(=O)N[C@@H](Cc1ccc(OP(=O)(O)O)cc1)C(=O)N[C@H]1CCC(=O)N2CCC[C@@H](C(=O)NCc3ccc(Cl)cc3)N2C1=O [RO0325308-000],potency estimated from few doses,AAK1; [1],0.737 µM
same,potency estimated from few doses,BMP2K; [1],1.48 µM
same,potency estimated from few doses,CLK1; [1],0.0604 µM
same,potency estimated from few doses,CSNK2A1;CSNK2A3,1.43 µM
same,potency estimated from few doses,CSNK2A2,1.78 µM
same,potency estimated from few doses,FLT4; [1],0.0284 µM
same,potency estimated from few doses,GAK,0.0594 µM
same,potency estimated from few doses,GSK3A; [1],0.059 µM
same,potency estimated from few doses,GSK3B; [1],0.0607 µM
same,potency estimated from few doses,PAK4; [1],1.17 µM
same,potency estimated from few doses,PKN3,0.152 µM
same,potency estimated from few doses,PRKAG1,0.523 µM
same,potency estimated from few doses,Q6ZSR9; [1],1.03 µM
same,potency estimated from few doses,RET,0.876 µM
same,potency estimated from few doses,SIK2,0.943 µM
Cc1n[nH]c2cc(Nc3ccnc(Nc4cccc(CN5CCOCC5)c4)n3)ccc12 [GW682569X],potency estimated from few doses,"AAK1; compound concentrations: 100 nM and 1000 nM (sheet 'Samples'), CATDS: 0.12351757147220301",0.729 µM
same,potency estimated from few doses,"BMP2K; compound concentrations: 100 nM and 1000 nM (sheet 'Samples'), CATDS: 0.100079515212571",1.25 µM
same,potency estimated from few doses,"Q6ZSR9; compound concentrations: 100 nM and 1000 nM (sheet 'Samples'), CATDS: 0.10935758268406801",0.981 µM
